A short description of assay [1]: ATG_CRE_CIS: Attagene CIS-FACTORIAL HepG2 Assay for human cAMP Responsive Element (CRE) binding protein 3 (AID 2282926). Conditions: HepG2 CRE cis-reporter, Attagene multiplexed mRNA; actives raise or lower the signal. A digest of the protocol:
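HepG2 cells transiently transfected with a multiplexed reporter library (CRE-driven unit among them) were dosed for 24 h. Reporter mRNA was quantified by RT-PCR, fluorescent labelling, HpaI digestion and capillary electrophoresis, with bidirectional fitting against DMSO baseline.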

Assay [2] has as its target CCAAT/enhancer-binding protein beta (Homo sapiens) (UniProt P17676). The experiment in a line: ATG_C_EBP_CIS: Attagene CIS-FACTORIAL HepG2 Assay for human CCAAT/Enhancer Binding Protein (C/EBP) beta (AID 2282927). Particulars: HepG2 Attagene cis-factorial transcription factor reporter; actives raise or lower the signal. A digest of the protocol: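 Transiently transfected HepG2 (MRTU library, endogenous TF-driven promoters); 24 h dosing; total RNA → oligo(dT) RT → PCR → 6-FAM primer extension → HpaI digest → CE; fit bidirectionally vs DMSO.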

Assay [3] in a line: ATG_CMV_CIS: Attagene CIS-FACTORIAL HepG2 Assay for human CMV (Internal Marker) (AID 2282928).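 Further: endpoint acts as a background internal control marker rather than a target.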 Particulars: HepG2 CMV promoter reporter, transcription factor profiling; actives raise or lower the signal. A digest of the protocol:
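After transient transfection of HepG2 with reporter transcription units driven by cis-regulatory promoters, cells receive test chemical for 24 h. Labeled reporter amplicons, digested with HpaI, are sized and quantified by capillary electrophoresis against DMSO.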

Assay [4] is described as follows: ATG_DR4_LXR_CIS: Attagene CIS-FACTORIAL HepG2 Assay for human Liver X Receptor (LXR), DR4 submotif (AID 2282929). Conditions: HepG2 Attagene DR4 cis-reporter, mRNA transcription; actives raise or lower the signal. A digest of the protocol:
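HepG2 cells were transiently transfected with multiple cis-regulated reporter units and dosed for 24 hours. The DR4 reporter mRNA was quantified by RT-PCR, 6-FAM labelling and capillary electrophoresis. Bidirectional fits used DMSO as baseline.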

Assay [5] has as its target Aryl hydrocarbon receptor (Homo sapiens) (UniProt P35869). The experiment in a line: ATG_Ahr_CIS: Attagene CIS-FACTORIAL HepG2 Assay for human Aryl Hydrocarbon Receptor (Ahr) (AID 2282930). Particulars: HepG2 AhR cis-factorial reporter transcription; actives raise or lower the signal. A digest of the protocol: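 Read-out: reporter mRNA quantified by RT-PCR with fluorescent primer extension and capillary electrophoresis. Human HepG2 liver cells carried transfected cis-promoter reporter units and were exposed to chemical for 24 h; gain or loss fitted relative to DMSO.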

Assay [6] is described as follows: ATG_AP_2_CIS: Attagene CIS-FACTORIAL HepG2 Assay for human Activator Protein 2 (AP-2) (AID 2282932). Particulars: HepG2 AP-2 cis-reporter, Attagene transcription factor profiling; actives raise or lower the signal. In short, it runs like this: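 HepG2 cells transiently transfected with cis-element reporter units and exposed for 24 h. Reporter mRNA measured by RT-PCR, FAM labelling, HpaI digestion and capillary electrophoresis. Changes in either direction fitted relative to DMSO.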

Assay [7] can be described thus: ATG_BRE_CIS: Attagene CIS-FACTORIAL HepG2 Assay for human Bone Morphogenetic Protein (BMP) Response Element (BRE) (AID 2282933). Conditions: HepG2 BMP response element reporter, Attagene transcription factor profiling; actives raise or lower the signal. In short, it runs like this:
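Read-out: reporter mRNA induction quantified by RT-PCR and capillary electrophoresis after 24 h chemical exposure of transfected HepG2 cells. Endogenous factor activity on the BMP response element; gain or loss fitted against DMSO baseline.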

For assay [8], the target named is Retinoic acid receptor alpha (Homo sapiens) (UniProt P10276). The assay can be described thus: ATG_DR5_RAR_CIS: Attagene CIS-FACTORIAL HepG2 Assay for human Retinoic Acid Receptor Alpha (RARE), DR5 submotif (AID 2282934).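 On AC50: reporter responds to endogenous RAR alpha beta and gamma in HepG2 not RARA alone.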 Conditions: HepG2 Attagene cis-factorial RARE DR5 reporter, mRNA; actives raise or lower the signal. In short, it runs like this:
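Read-out: DR5-driven reporter transcript measured by RT-PCR, 6-FAM primer extension, HpaI digest and capillary electrophoresis. Human HepG2 liver cells carry transiently transfected cis-element reporter constructs; dosing lasts 24 h. Gain or loss of signal fitted against DMSO baseline.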

For assay [9], the target named is Transcription factor E2F1 (Homo sapiens) (UniProt Q01094). The assay can be described thus: ATG_E2F_CIS: Attagene CIS-FACTORIAL HepG2 Assay for human E2F Transcription Factor 1 (AID 2282935). Particulars: HepG2 Attagene cis-reporter, E2F reporter RNA transcripts; actives raise or lower the signal. A digest of the protocol: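 Endogenous E2F1 activity read through cis-promoter reporter units transfected into HepG2. After 24 h compound treatment, reporter mRNA measured by RT-PCR, HpaI digestion and capillary electrophoresis. Bidirectional fit versus DMSO.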

Assay [10] is described as follows: ATG_AP_1_CIS: Attagene CIS-FACTORIAL HepG2 Assay for human Activator Protein 1 (AP-1) (AID 2282931). Particulars: HepG2 Attagene cis-factorial AP-1 reporter mRNA; actives raise or lower the signal. In short, it runs like this:
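HepG2 cells transiently transfected with cis-element-driven reporter transcription units, dosed for 24 hours. Reporter mRNA measured by RT-PCR, 6-FAM labelling, HpaI digestion and capillary electrophoresis. Bidirectional fitting against DMSO baseline.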

Some structures have more than one record in an assay (separate samples or runs), and their calls can disagree. Calls of active or inactive are those of the source. How the source made its calls: active means hit-call score of the fitted dose curve at least 0.9, where 1 is the maximum; inactive means score below 0.9.

Chain of Aryl hydrocarbon receptor (Homo sapiens) (P35869 whole entry, looked up): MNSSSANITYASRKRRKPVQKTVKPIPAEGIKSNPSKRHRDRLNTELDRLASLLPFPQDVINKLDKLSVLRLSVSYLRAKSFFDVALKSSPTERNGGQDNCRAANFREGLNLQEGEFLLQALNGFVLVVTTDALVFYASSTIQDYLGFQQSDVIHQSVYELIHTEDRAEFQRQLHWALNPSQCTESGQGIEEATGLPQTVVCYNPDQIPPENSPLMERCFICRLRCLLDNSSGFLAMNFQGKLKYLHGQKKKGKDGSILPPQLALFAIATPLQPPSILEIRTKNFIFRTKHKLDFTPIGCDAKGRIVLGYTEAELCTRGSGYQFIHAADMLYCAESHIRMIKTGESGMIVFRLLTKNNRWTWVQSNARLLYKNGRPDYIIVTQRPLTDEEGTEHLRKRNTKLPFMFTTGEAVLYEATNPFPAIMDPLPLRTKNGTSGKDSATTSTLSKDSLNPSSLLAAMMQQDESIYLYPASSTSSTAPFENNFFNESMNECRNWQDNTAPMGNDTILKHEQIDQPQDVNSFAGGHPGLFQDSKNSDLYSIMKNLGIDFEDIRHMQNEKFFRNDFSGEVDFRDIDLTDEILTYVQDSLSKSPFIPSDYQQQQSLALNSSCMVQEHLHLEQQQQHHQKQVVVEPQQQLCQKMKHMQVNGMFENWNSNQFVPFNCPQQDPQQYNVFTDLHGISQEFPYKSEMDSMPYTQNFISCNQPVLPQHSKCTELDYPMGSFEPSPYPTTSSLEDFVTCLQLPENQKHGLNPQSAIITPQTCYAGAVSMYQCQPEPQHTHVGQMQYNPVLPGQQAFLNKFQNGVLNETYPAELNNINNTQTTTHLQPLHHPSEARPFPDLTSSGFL
Chain of Transcription factor E2F1 (Homo sapiens) (Q01094 whole entry, looked up): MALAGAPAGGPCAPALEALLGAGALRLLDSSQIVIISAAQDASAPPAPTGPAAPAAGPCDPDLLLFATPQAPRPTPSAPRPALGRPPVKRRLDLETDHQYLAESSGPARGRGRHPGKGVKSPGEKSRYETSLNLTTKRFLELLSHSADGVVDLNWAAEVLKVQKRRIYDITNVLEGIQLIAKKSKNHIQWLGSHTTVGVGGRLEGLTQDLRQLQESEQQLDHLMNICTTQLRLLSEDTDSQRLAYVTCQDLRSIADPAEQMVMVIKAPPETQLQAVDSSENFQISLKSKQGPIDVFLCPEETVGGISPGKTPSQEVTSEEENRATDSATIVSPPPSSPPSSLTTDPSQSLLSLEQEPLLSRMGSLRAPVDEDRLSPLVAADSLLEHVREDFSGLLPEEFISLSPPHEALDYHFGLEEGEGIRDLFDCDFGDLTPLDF
Chain of Retinoic acid receptor alpha (Homo sapiens) (P10276 whole entry, looked up): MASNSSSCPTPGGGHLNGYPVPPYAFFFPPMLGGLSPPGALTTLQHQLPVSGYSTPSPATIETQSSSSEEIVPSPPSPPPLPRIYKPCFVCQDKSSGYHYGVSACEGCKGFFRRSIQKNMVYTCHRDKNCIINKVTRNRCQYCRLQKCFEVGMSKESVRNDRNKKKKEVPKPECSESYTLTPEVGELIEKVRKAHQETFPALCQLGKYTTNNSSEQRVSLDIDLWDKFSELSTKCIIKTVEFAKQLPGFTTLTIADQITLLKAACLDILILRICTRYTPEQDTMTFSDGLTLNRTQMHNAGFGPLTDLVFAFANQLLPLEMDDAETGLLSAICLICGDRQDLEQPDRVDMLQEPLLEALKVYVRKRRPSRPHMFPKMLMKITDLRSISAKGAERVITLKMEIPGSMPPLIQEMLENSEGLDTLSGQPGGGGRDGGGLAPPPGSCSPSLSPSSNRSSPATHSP
Chain of CCAAT/enhancer-binding protein beta (Homo sapiens) (P17676 whole entry, looked up): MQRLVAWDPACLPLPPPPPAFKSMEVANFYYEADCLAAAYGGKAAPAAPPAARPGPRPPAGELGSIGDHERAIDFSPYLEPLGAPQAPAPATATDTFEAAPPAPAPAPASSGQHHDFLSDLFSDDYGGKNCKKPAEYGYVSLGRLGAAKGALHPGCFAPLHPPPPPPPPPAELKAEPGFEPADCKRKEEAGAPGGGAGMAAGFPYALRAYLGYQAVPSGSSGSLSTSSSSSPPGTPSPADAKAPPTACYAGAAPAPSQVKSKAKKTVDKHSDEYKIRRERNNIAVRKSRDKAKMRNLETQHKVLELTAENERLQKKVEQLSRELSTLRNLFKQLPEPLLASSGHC

`C=C(C)C#N`: the outcome in assay [1], in [2], in [3], in [4], in assay [5] and in assay [6] was inactive. Besides, the molecule was classed as inactive in [7], in assay [8] and in [9].

A word on the AC50: it is the midpoint of the concentration-response curve, whichever way the signal moves. `O=C(OC1CCCCC1)c1ccccc1C(=O)OC1CCCCC1`: the molecule was classed as inactive in [1], in assay [2], in assay [6] and in assay [8]. Further, the AC50 in [4] was 13.7 µM (active); in assay [5], 17.4 µM (active); in assay [10], 38.1 µM (active); in assay [7], 67.5 µM (active); in [9], 187 µM (active).

For the molecule `CCOC(=O)CP(=O)(OCC)OCC`, the molecule was classed as inactive in assay [1], in assay [2], in [4], in assay [5], in assay [10] and in assay [6]. Moreover, the call in [7] and in [9] was inactive.

For `CC(=O)C=C(C)C`, the molecule was called inactive in assay [1], in assay [2], in assay [4], in assay [5], in assay [6] and in [7]. Besides, the call in assay [8] and in assay [9] was inactive.

Consider `CN(C)N=O`, for which the result in assay [1], in assay [3], in assay [4], in assay [5], in assay [6] and in assay [7] was inactive. Further, the molecule was called inactive in [8] and in assay [9].

Consider `ClC1(Cl)C2(Cl)C3(Cl)C4(Cl)C(Cl)(Cl)C5(Cl)C3(Cl)C1(Cl)C5(Cl)C24Cl` (stereo not given), for which the outcome in assay [1], in assay [4], in [5], in [10], in assay [7] and in assay [8] was inactive. The result in assay [9] was inactive.

As for `CCC(C)(C)c1ccc(O)c(C(C)(C)CC)c1`, the result in assay [1], in assay [5], in assay [6], in [7] and in [9] was inactive. In addition, the AC50 is 11.1 µM (active) in assay [3], 4.91 µM (active) in assay [4] and 5.73 µM (active) in assay [8].

On to `NC(=O)O`, for which the outcome in assay [1], in assay [3], in [4], in assay [5], in assay [6] and in assay [7] was inactive. For the same molecule, the molecule was classed as inactive in [9].

On to `COc1ccccc1OC`, for which the molecule was classed as inactive in assay [1], in assay [2], in [4], in assay [10], in assay [7] and in assay [8]. The molecule was classed as inactive in [9].

For the molecule `O=C1CCCN1`, the result in assay [1], in [3], in assay [4], in [5], in [10] and in assay [6] was inactive. The molecule was called inactive in assay [7] and in assay [9].

For `N#CN=C(N)N`, the molecule was called inactive in [1], in assay [3], in assay [4], in assay [5], in assay [10] and in [7]. Also, the outcome in assay [8] and in assay [9] was inactive.

Regarding `Oc1cccc2cccnc12`, the result in assay [1], in assay [3], in assay [4], in assay [5], in assay [10] and in assay [6] was inactive. The call in [7] and in assay [9] was inactive. The AC50 was 139 µM (active) in assay [3], 165 µM (active) in [5] and 24.8 µM (active) in [10].

Regarding `O=C(Nc1ccc2[nH]ccc2c1)c1cc2cc(F)ccc2n1Cc1cccc(F)c1`, the molecule was called inactive in [1], in assay [5], in [6], in assay [7], in assay [8] and in assay [9]. Also, the AC50 in assay [3] was 11 µM (active); in assay [4], 7.44 µM (active); in assay [10], 7.29 µM (active).

Take `CC(C)C1CCC(Cc2ccc(Cl)cc2)C1(O)Cn1cncn1` (stereo not given): the call in [1], in assay [3], in [8] and in assay [9] was inactive. For the same molecule, the figures for the AC50 in assay [4], in assay [5] and in assay [7] were 18.1 µM (active), 3.08 µM (active) and 11 µM (active), respectively.

Take `C1CCC(NC2CCCCC2)CC1`: the molecule was classed as inactive in assay [1], in [3], in assay [4], in [5], in [7] and in [8]. Besides, in assay [9], the call was inactive.

With `Cn1sc(Cl)cc1=O`, the outcome in assay [1], in assay [3], in assay [4], in [10], in assay [6] and in assay [7] was inactive. Besides, the molecule was classed as inactive in assay [8] and in assay [9]. Also, in assay [5], the AC50 was 67.3 µM (active).

For `CCSC(C)CC1CC(=O)C(C(CC)=NOC/C=C/Cl)=C(O)C1` (stereo not given), the molecule was classed as inactive in assay [1], in assay [4], in assay [10], in assay [6], in assay [7] and in assay [8]. The call in assay [9] was inactive. Besides, in [5], the AC50 was 28.4 µM (active).

Take `CC(C)(C)c1cc(O)ccc1O`: the AC50 in assay [1] is 151 µM (active); in assay [3], 64.7 µM (active); in [4] it was 24.9 µM (active); in [5], 1.85 µM (active); in assay [10], 66.7 µM (active); in assay [7], 19.8 µM (active). Also, the AC50 in assay [9] was 66.5 µM (active). In addition, the outcome in assay [6] and in [8] was inactive.

For `CCNc1nc(NC(C)(C)C)nc(SC)n1`, the molecule was classed as inactive in assay [1], in assay [4], in [5], in [6], in [7] and in assay [8]. In addition, in [9], the call was inactive. Besides, the AC50 in assay [3] is 65.6 µM (active); in assay [10], 152 µM (active).

Turning to `ClCC(Cl)CCl`, the result in assay [1], in assay [2], in [4], in assay [10], in assay [6] and in assay [7] was inactive. Besides, the molecule was called inactive in assay [8] and in assay [9].

On to `O=[N+]([O-])c1ccc2c3c(cccc13)CC2`, for which the molecule was called inactive in assay [1], in assay [2], in assay [4], in assay [10], in assay [6] and in assay [7]. Moreover, the result in assay [8] and in assay [9] was inactive.

Consider `COc1ccc(C=O)cc1OC`, for which the call in assay [1], in [3], in [4], in [5], in [10] and in [6] was inactive. The molecule was called inactive in assay [7], in assay [8] and in assay [9].

Take `CC(C)c1ccc(CO)cc1`: the molecule was called inactive in [1], in assay [2], in assay [4], in assay [10], in assay [7] and in [8]. In addition, the molecule was classed as inactive in [9].

Consider `C=CC#N`, for which the molecule was called inactive in assay [1], in assay [2], in [4], in assay [5], in assay [7] and in assay [8]. Further, the molecule was called inactive in assay [9].

For `ClC(Cl)=C(Cl)C(Cl)=C(Cl)Cl`, the AC50 in [1] was 180 µM (active); in [4], 100 µM (active); in assay [5], 71.4 µM (active); in assay [6], 165 µM (active). The result in assay [7], in assay [8] and in [9] was inactive.

Take `CCCCCCCCC(=O)NCc1ccc(O)c(OC)c1`: the outcome in assay [1], in assay [3], in assay [10], in assay [6], in assay [8] and in assay [9] was inactive. Also, the AC50 in [4] was 54.5 µM (active); in assay [7], 171 µM (active).

As for `CN(CCCC(=O)c1cccnc1)N=O`, the outcome in assay [1], in [3], in assay [4], in assay [5], in assay [10] and in assay [6] was inactive. The molecule was classed as inactive in [7] and in assay [9].

Take `CCOC(=O)/C=C(C)/C=C/C[C@@H](C)CCCC(C)C`: the AC50 was 23.5 µM (active) in assay [1]; 53.5 µM (active) in [4]; 100 µM (active) in assay [10]; 46.9 µM (active) in assay [6]; 33.4 µM (active) in assay [8]; 180 µM (active) in [9]. The molecule was classed as inactive in assay [7].

The values are drawn from PubChem BioAssay (EPA / NIEHS).
